Experimental data as given in PubChem BioAssay AID1347076 (National Center for Advancing Translational Sciences (NCATS), 2019).
Screen size: about 400,000 compounds; about 13,000 (3.2%) were called active. A call without a number means that no potency is given here. About 18% were inconclusive and are not listed. The call rests on the fitted dose curve; in most records, active means well fitted cell-killing curve with a large enough effect; inconclusive means small, poorly fitted or top-dose-only effect, or effect the other way; inactive means flat fitted curve, though single readings scatter. The full list was thinned out, with actives kept by preference.

assay: qHTS assay for MDR1-selective chemotherapeutics: Primary screen using the drug-selected MDR subline cells KB-V1; details: KB-V1 MDR cells viability, CellTiter-Glo, 72 h; series mostly up to 46.1 µM; further: nearly all actives have a fitted effect of over 60% in size
In short: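 Drug-selected KB-V1 cells, grown in DMEM lacking phenol red with 10% FBS, receive compound titrations; after three days at 37 degrees C, surviving cell ATP is quantified by CellTiter-Glo luminescence and responses normalized and curve-fitted.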
Potency means the concentration at half of the fitted maximal effect.

| Compound | Potency |
| --- | --- |
| Cc1ccc(C(=O)Nc2c(-c3ccccc3)[nH][nH]c2=O)cc1 | inactive |
| Cc1nn(CC(=O)N/N=C/c2ccc(F)cc2)c(C)c1[N+](=O)[O-] | inactive |
| CCc1nnc(NC(=O)CSc2nnc(Cc3ccccc3)n2-c2ccc(OC)cc2)s1 | inactive |
| Cc1cccc(OCCSc2nc3ccccc3n2CC(=O)N2CCCCC2)c1C | inactive |
| Cc1cc(C)cc(NC(=O)CCS(=O)(=O)c2cc3c4c(c2)CCN4C(=O)CC3)c1 | inactive |
| O=S1(=O)CC(N2CCSCC2)CN1Cc1cn(Cc2cccc(Cl)c2)nn1 (stereo not drawn) | inactive |
| COc1ccc(C(C)C)cc1-c1ccc2nncn2c1 | inactive |
| O=c1oc2c(CN3CCCCC3)c(O)ccc2c2c1CCCCC2 | 5.8 µM (active) |
| CN(c1ccccc1)S(=O)(=O)c1cc(C(=O)Nc2nc3ccccc3[nH]2)ccc1Cl | 3.66 µM (active) |
| Cc1ccc(S(=O)(=O)N/N=C\c2cc3c(cc2[N+](=O)[O-])OCO3)cc1 | inactive |
| Cc1ccc(S(=O)(=O)c2c(N)n(C)c3nc4ccccc4nc23)cc1 | inactive |
| COc1ccccc1CNc1nccn(-c2ccc(F)cc2)c1=O | inactive |
| Cc1cc([N+](=O)[O-])ccc1NCc1cccc([N+](=O)[O-])c1 | inactive |
| Cc1cc(C)c2cc(CN(Cc3nnnn3Cc3ccc(F)cc3)C3CCCC3)c(=O)[nH]c2c1 | inactive |
| Cc1cccc(COc2ccccc2/C=N/Nc2ccc([N+](=O)[O-])cc2)c1 | 16.4 µM (active) |
| COC(=O)C1=C(C)NC(=O)CC1c1ccccc1OC (stereo not drawn) | inactive |
| Cn1c(CCN2CCCCCC2)nc2cc(NC(=O)Nc3ccccc3)ccc21 | inactive |
| CCN(CC(=O)Nc1ccccc1OC)C(=O)CC1CC2CCC1C2 (stereo not drawn) | 16.4 µM (active) |
| Cc1ccc(-c2noc(CSc3nnnn3-c3ccccc3)n2)cc1 | inactive |
| Cc1cc(C)c2cc(C#N)c(N3CCNCC3)nc2c1 | inactive |
| Cc1ccc(OCCC(=O)OCC(=O)N2c3ccccc3NC(=O)C2(C)C)cc1 | inactive |
| COc1ccc(C(=O)OC(C)C(=O)NC2CCCC2)cc1S(=O)(=O)N1CCOCC1 (stereo not drawn) | inactive |
| Cc1ccc(CNC(=O)c2c(-c3ccccc3)noc2C)cc1 | inactive |
| CC(C)Nc1ncnc2c1ncn2[C@H]1CN(Cc2ccncc2)C[C@@H](CO)O1 | inactive |
| O=C(NC1CCCCCC1)c1cccnc1Sc1ccc(Cl)cc1 | inactive |
| C=CCNc1scc(-c2ccccc2)[n+]1CC=C | inactive |

| Compound | Potency |
| --- | --- |
| CCCn1c(=N)n(CC(=O)c2ccc(Cl)c(Cl)c2)c2ccccc21 | inactive |
| Cn1c(=O)c2c(nc(SCC(=O)Nc3ccc(F)cc3)n2Cc2ccccc2)n(C)c1=O | inactive |
| OC[C@@H]1CN(Cc2cccs2)C[C@H](n2cnc3c(Nc4ccccc4)ncnc32)O1 | inactive |
| CCOc1ccc2[nH]c(=O)c(CN(Cc3nnnn3Cc3ccccc3)CC3CCCO3)cc2c1 (stereo not drawn) | inactive |
| COc1cc(NC(=O)C2=C(C)OCCS2)c(Cl)cc1C(=O)NCCCN1CCCC(C)C1 (stereo not drawn) | inactive |
| CCOC(=O)C1CCCN(C(=O)c2cccc3ccccc23)CC1 (stereo not drawn) | inactive |
| COc1cc(C#Cc2ccc3cc(CCCO)oc(=O)c3c2)cc(OC)c1 | 3.66 µM (active) |
| COc1ccccc1CNc1nc(Nc2ccccc2Cl)c2sccc2n1 | inactive |
| Cc1ccc(C(O)c2ncc(-c3ccccc3F)[nH]2)cc1F (stereo not drawn) | inactive |
| C[C@@H]1CN([C@H](C)CO)C(=O)c2cc(-c3ccc(F)cc3)cnc2O[C@H]1CN(C)C(=O)c1ccc(F)cc1 | inactive |
| COc1cc(OC)c2c(c1)OC(=O)CC2c1cc(OC)c(OC)c(OC)c1 (stereo not drawn) | inactive |
| COc1ccc(/C=C(\C#N)c2c[nH]c3ccccc23)cc1 | 1.3 µM (active) |
| CN(Cc1ccccc1)C(=O)[C@@H]1CCCN1C(=O)[C@@H]1CCCN1C(=O)c1c(F)cccc1F | inactive |
| COc1ccc(NC(=O)CN(C)C(=O)c2cc(C)oc2C)cc1 | inactive |
| O=[N+]([O-])c1ccc(CN2CC(N3CCC(c4ccccc4)CC3)CS2(=O)=O)cc1 (stereo not drawn) | inactive |
| CCOc1ccc(NC(=O)C(CC(C)C)N2Cc3ccccc3C2=O)cc1 (stereo not drawn) | inactive |
| COc1cc2[nH]c(C)c(CCN3CCN(c4ccccc4)CC3)c2cc1OC | inactive |
| CC(C)NC(=O)N1Cc2cc(C(=O)NCC(F)(F)F)nc(-c3cccc(-c4cc5ccccc5o4)c3)c2[C@@H]1CCO | inactive |
| COC(=O)c1c(C)[nH]c(C(=O)/C=C/c2ccc(Cl)cc2)c1C | 14.6 µM (active) |
| CCCSc1nc2sc3c(c2c(=O)n1-c1cccc(Br)c1)CC(C)(C)OC3 | inactive |
| Cc1ccc(Cn2c(C)c3cnn(CC(=O)NCc4ccccc4)c(=O)c3c2C)cc1 | inactive |
| CCOC1=C2CN(S(=O)(=O)c3ccc(C)cc3)[C@H](c3cccs3)C[C@H]2[C@H]2C(=O)N(c3ccccc3)C(=O)[C@H]2C1 | inactive |
| O=C(c1ncn2c1c(=O)[nH]c1ccccc12)N1CCc2ccccc2C1 | inactive |
| Cc1ccc([C@H]2C[C@H](O)[C@@H](n3cc(COC(=O)c4ccccc4)nn3)CN2C(=O)C2CCCCC2)cc1 | inactive |
| OC[C@@H]1CN(Cc2ccc(Cl)cc2)C[C@H](n2cnc3c(NCc4ccncc4)ncnc32)O1 | inactive |
| CCN(CC)C(=O)C1=C(C)N(Cc2ccc(OC)cc2)C(=O)C(CC(=O)NCCCCc2ccccc2)C1 (stereo not drawn) | inactive |

| Compound | Potency |
| --- | --- |
| CCOC(=O)c1cnn2c(SC)ncnc12 | inactive |
| CCCC(=O)N1CCC1(C)C(=O)NCc1ccc(C(C)C)cc1 (stereo not drawn) | inactive |
| C=CCOc1cccc(C2C(C(=O)c3ccc(C)o3)=C(O)C(=O)N2CCN2CCOCC2)c1 (stereo not drawn) | inactive |
| COc1ccc(C(O)c2nc(-c3ccc(OC)nc3)cs2)cc1 (stereo not drawn) | inactive |
| O=C(Nc1cccc(Cc2ccccc2)c1)Nc1ccc2nc([C@@H]3O[C@H](CO)[C@@H](O)[C@H](O)[C@H]3O)[nH]c2c1 | inactive |
| Cn1c(=O)nc2n(-c3ccc(Br)cc3)c3cccc(Cl)c3cc-2c1=O | inactive |
| CC(C)CCNC(=O)C(C)N(C(=O)Cn1nnc(-c2ccc(F)cc2)n1)C1CCCC1 (stereo not drawn) | inactive |
| COc1ccc(N(CCC#N)S(=O)(=O)c2ccc(Cl)cc2)cc1 | 16.4 µM (active) |
| CCC(=O)N1Cc2cc(C(=O)NCc3cccc(F)c3)nc(-c3cccc(C4=CCCC4)c3)c2[C@H]1CCO | inactive |
| COc1ccc(C=C2CCC3C(CCCC34OCCO4)C2=O)cc1 (stereo not drawn) | inactive |
| CCCS(=O)(=O)NC(=O)C1(C)CCCN(C(=O)c2cc(C)on2)C1 (stereo not drawn) | inactive |
| COc1ccc2cc(CNc3ccc(OC)c(OC)c3)c(=O)n(CC(=O)Nc3ccccc3F)c2c1 | inactive |
| CSc1cccc(NC(=O)CSc2ccccc2)c1 | inactive |
| CCC(C)NC(=O)Cn1nc(C(F)(F)F)c2c1CCC2 (stereo not drawn) | inactive |
| Cc1cc2c3ccccc3[nH]c(=O)n2n1 | inactive |
| O=C1OCCC1=COCCCCOC=C1CCOC1=O | inactive |
| Cc1ccc([C@@H]2CC(=O)[C@@H]3CN(S(=O)(=O)c4ccc(C)cc4)[C@H](c4ccccc4F)C[C@@H]3N2S(=O)(=O)c2ccc(Cl)cc2)cc1 | inactive |
| O=C(c1cc2c(s1)CCC2)N1CCN(c2ccccc2)CC1 | 20.6 µM (active) |
| CCN(CC)C(=O)C1=C(C)N(Cc2ccc(F)cc2)C(=O)C(CC(=O)NC2CCCC2)C1 (stereo not drawn) | inactive |
| CCc1nc2ccc(C(=O)N3CCN(c4cc(Cl)ccc4C)CC3)cc2nc1CC | inactive |
| COc1ccc(C)cc1-n1nnnc1SCc1nc2ccccc2c(=O)[nH]1 | 5.17 µM (active) |
| CCCCC(=O)N(C)c1c(CC)nc2c(OCc3ccc(Cl)cc3Cl)cccn12 | 16.4 µM (active) |
| COc1ccc(COC[C@H](CC(C)C)N2CCN(C(=O)c3cccc(C(F)(F)F)c3)CCC2=O)cc1 | inactive |
| COc1ccc(-c2ccc3ncnc(NCc4cccs4)c3c2)cc1OC | inactive |
| Cc1ccc(Oc2cc(NC(=O)CCCn3nc(C)c([N+](=O)[O-])c3C)cc([N+](=O)[O-])c2)cc1 | 10.3 µM (active) |
| CC(=O)NN=C(C)c1ccc(NC(=O)C2CC2)cc1 | inactive |

| Compound | Potency |
| --- | --- |
| CC(=O)NC(=S)NNC(=O)c1ccc(Br)cc1 | inactive |
| O=C(COC(=O)c1ccccc1)Nc1cccc(S(=O)(=O)N2CCOCC2)c1 | inactive |
| Cc1ccc2c(c1)c1c(c(=O)n(-c3ccccc3)c(=O)n1CC(=O)c1ccc(Cl)cc1)n2C | inactive |
| CC1(C(=O)NS(=O)(=O)Cc2cccc(Cl)c2)CCN1C(=O)Cc1ccccc1 (stereo not drawn) | inactive |
| O=C(CSc1nc2ccccc2o1)N1CCN(c2ccccc2)CC1 | inactive |
| CC(=O)NC1=NN(C(C)=O)C(C)(c2ccc(Cl)s2)S1 (stereo not drawn) | 5.8 µM (active) |
| CCN(Cc1cc2cc(C)ccc2[nH]c1=O)S(=O)(=O)c1ccccc1 | 3.66 µM (active) |
| Cc1ccc2nc(-c3cccnc3)c(NC3CCCC3)n2c1 | 2.59 µM (active) |
| CC(NC(=O)c1cccc2ccccc12)c1ccc2c(c1)CCCC2 (stereo not drawn) | 20.6 µM (active) |
| COc1ccc(OC)c(CNC(=O)C2CCCN(c3nc4ccccc4o3)C2)c1 (stereo not drawn) | inactive |
| CC1CC(C)CN(c2oc(-c3ccc(OCc4ccc(Cl)cc4)cc3)nc2C#N)C1 (stereo not drawn) | inactive |
| Cc1ccccc1NC(=O)Cn1cc(C(=O)c2cccs2)c2ccccc21 | inactive |
| Cc1ccc(C(=O)CSc2nc3ccccc3c(=O)n2N)o1 | 11.6 µM (active) |
| C=CCn1cc(C(=O)NCc2ccc(Cl)cc2)c(=O)c2cc(S(=O)(=O)N(CC)CC)ccc21 | 18.4 µM (active) |
| Cc1ccc(N2CC(c3nnc(Cc4ccccc4Cl)o3)CC2=O)cc1 (stereo not drawn) | inactive |
| COC(=O)Cc1ccc(OC2(C)CCN(Cc3ccc4c(c3)OCCO4)C2)cc1 (stereo not drawn) | inactive |
| CNc1cncc(-c2cccc(C(=O)N3CCOCC3)c2)n1 | inactive |
| COc1cccc(NC(=O)C2(C)CCN2Cc2ccccc2Cl)c1 (stereo not drawn) | inactive |
| CC1CC(=O)Nc2ccccc2N1C(=O)COc1ccc2cc(Br)ccc2c1 (stereo not drawn) | 16.4 µM (active) |
| Oc1ccc(-c2nc3ccccc3nc2-c2ccc(O)cc2O)c(O)c1 | inactive |
| Clc1ccc2nc(-c3ccccc3)nc(C(Cl)Cl)c2c1 | 3.66 µM (active) |
| COc1cccc(CNC(=O)CCC2CCCN(C(=O)c3cc(C)[nH]n3)C2)c1 (stereo not drawn) | inactive |
| Cc1ccc(N2C(=O)S/C(=C/c3cn(C)c4ccccc34)C2=O)cc1 | inactive |
| CC(Cc1cccs1)NC(=O)c1cccc(Cl)c1 (stereo not drawn) | inactive |
| CCc1ccccc1OCCSc1nc(-c2cccs2)nc2cc(=O)[nH]n12 | inactive |
